Measurements published in PubChem BioAssay.
Activity calls are given as the source filed them.

How the values were obtained:
[1] = small molecules captured by biotinylated probe aFSTL3 – biochemical, small-molecule microarray, fluorescence 635/667, stem cell growth factor project, primary screen (AID 1064); conditions: higher = more signal;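 also: measures binding of the biotinylated anti-FSTL3 antibody to printed compounds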
[2] = binders from COS7 lysate, DM2A8 probe, primary screen, torsin A project, cell lysate, small-molecule microarray, fluorescence 635/667 (AID 1065); conditions: higher = more signal, COS7 lysate expressing mutant human TOR1A
[3] = small molecules captured by biotinylated probe aFGF2 – biochemical, small-molecule microarray, fluorescence 635/667, stem cell growth factor project, primary screen (AID 1067); conditions: higher = more signal;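 also: measures binding of biotinylated aFGF2 protein to printed compounds on slides; z-score merges feature fluorescence and signal-to-noise across triplicate slides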
[4] = small molecules captured by biotinylated probe aFGF10 – biochemical, small-molecule microarray, fluorescence 635/667, stem cell growth factor project, primary screen (AID 1071); conditions: higher = more signal;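 also: score merges 667 nm spot intensity and signal to noise from triplicate slides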
[5] = target: Neurogenic locus notch homolog protein 2 (Homo sapiens) (UniProt Q04721); test: small molecules binding Notch2 protein – biochemical, small-molecule microarray, 635 nm fluorescence, stem cell growth factors, primary screen (AID 1073); conditions: higher = more signal
[6] = target: Pro-neuregulin-1, membrane-bound isoform (Homo sapiens) (UniProt Q02297); test: small molecules binding neuregulin-1 protein – biochemical, small-molecule microarray, fluorescence 635/667, psychiatric disease protein project, primary screen (AID 1075); conditions: NRG1 binding, 635 nm fluorescence, higher = more signal;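 also: score combines 667 nm spot fluorescence with signal to noise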
[7] = test system: Neuregulin-1 EGF-like domain; test: small molecules binding NRG1 EGF domain – biochemical, small-molecule microarray, 635 nm fluorescence, primary screen (AID 1081); conditions: higher = more signal;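 also: binding of the protein to compounds printed on small-molecule microarray slides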
[8] = FRG1 expression reporter modulators in myotubes – cell-based, C2C12 myotubes, firefly/Renilla luciferase, luminescence, FRG1 inhibition for FSHD, primary screen (AID 1084); conditions: FRG1 promoter luciferase, higher = more signal, called active from +8 up or from −8 down
[9] = small molecules captured by biotinylated probe aFST – biochemical, small-molecule microarray, fluorescence 635/667, stem cell growth factor project, primary screen (AID 1086); conditions: higher = more signal;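 also: score merges 667 nm fluorescence with signal-to-noise of each printed compound spot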
[10] = binders of probe aHhip on microarray, primary screen, stem cell growth factor project, biochemical, small-molecule microarray, fluorescence 635/667 (AID 1087); conditions: higher = more signal;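 also: score merges spot fluorescence at 667nm with spot signal to noise ratio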
[11] = test system: PRMT1 (protein arginine N-methyltransferase 1); test: small molecules binding arginine methyltransferase PRMT1 – biochemical, small-molecule microarray, 635 nm fluorescence, primary screen (AID 1088); conditions: higher = more signal;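 also: binding of Prmt1 protein to compounds spotted on small-molecule microarray slides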
[12] = growth effects on S. cerevisiae YJM789 – YJM789 clinical isolate, OD600, 24 h, basal, primary screen (AID 1089); conditions: higher = more signal, called active from +8 up or from −8 down;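 also: growth of clinical yeast isolate S. cerevisiae YJM 789 seeded 1000 cells per well; test concentration not given here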
[13] = S. pombe growth modifiers, basal conditions – strain 972, OD600, 24 h, no modulator, primary screen (AID 1090);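 also: basal condition with compound alone and no growth modifier present; test concentration not given here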; conditions: S. pombe 972 growth, higher = more signal, called active from +8 up or from −8 down
[14] = budding yeast growth modifiers under rapamycin – strain BY4716, OD600, 96 h, primary screen (AID 1091); also: test concentration not given here; conditions: S. cerevisiae BY4716 + rapamycin, higher = more signal, called active from +8 up or from −8 down
[15] = target: Torsin-1A-interacting protein 2 (Homo sapiens) (UniProt Q8NFQ8); test: small molecules binding lysate-expressed LULL1 – cell lysate, human LULL1 lysate, 635/667 nm fluorescence, primary screen (AID 1092); conditions: small-molecule microarray, hLULL1 lysate binding, 635 nm fluorescence; higher = more signal;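 also: probe is lysate of COS7 cells overexpressing human LULL1; score merges per-feature 667 nm fluorescence with signal-to-noise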
[16] = optical density change of DRC41 E. coli – strain DRC41, OD650, 24 h, E. coli filamentation project, primary screen (AID 1093);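 also: MC1000 strain lacking acrAB efflux and sulA so SOS filamentation is blocked; test concentration not given here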; conditions: E. coli DRC41 growth, higher = more signal, called active from +8 up or from −8 down
[17] = probe aLefty2 binding to arrayed compounds – biochemical, biotinylated probe, 635/667 nm fluorescence, primary screen (AID 1094); conditions: small-molecule microarray, higher = more signal;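 also: score merges spot fluorescence near 667 nm with spot signal-to-noise ratio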
[18] = test system: Noggin (protein binding on small-molecule microarray); test: small molecules binding Noggin protein – biochemical, 635/667 nm fluorescence, primary screen (AID 1095); conditions: 635 nm fluorescence, higher = more signal;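 also: score merges 667 nm feature fluorescence with signal to noise over triplicate slides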
[19] = target: Neurogenic locus notch homolog protein 3 (Homo sapiens) (UniProt Q9UM47); test: small molecules binding NOTCH3 protein – biochemical, 635/667 nm fluorescence, primary screen (AID 1096); conditions: small-molecule microarray, 635 nm fluorescence, higher = more signal
[20] = probe aEGFR binding to arrayed compounds – biochemical, biotinylated probe, 635/667 nm fluorescence, primary screen (AID 1097); conditions: small-molecule microarray, higher = more signal;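 also: probe is a biotinylated anti-EGFR antibody binding compounds printed on slides; score combines fluorescence near 667 nm and signal to noise of each spot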

Neurogenic locus notch homolog protein 3 (Homo sapiens), sequence (Q9UM47 whole entry, looked up): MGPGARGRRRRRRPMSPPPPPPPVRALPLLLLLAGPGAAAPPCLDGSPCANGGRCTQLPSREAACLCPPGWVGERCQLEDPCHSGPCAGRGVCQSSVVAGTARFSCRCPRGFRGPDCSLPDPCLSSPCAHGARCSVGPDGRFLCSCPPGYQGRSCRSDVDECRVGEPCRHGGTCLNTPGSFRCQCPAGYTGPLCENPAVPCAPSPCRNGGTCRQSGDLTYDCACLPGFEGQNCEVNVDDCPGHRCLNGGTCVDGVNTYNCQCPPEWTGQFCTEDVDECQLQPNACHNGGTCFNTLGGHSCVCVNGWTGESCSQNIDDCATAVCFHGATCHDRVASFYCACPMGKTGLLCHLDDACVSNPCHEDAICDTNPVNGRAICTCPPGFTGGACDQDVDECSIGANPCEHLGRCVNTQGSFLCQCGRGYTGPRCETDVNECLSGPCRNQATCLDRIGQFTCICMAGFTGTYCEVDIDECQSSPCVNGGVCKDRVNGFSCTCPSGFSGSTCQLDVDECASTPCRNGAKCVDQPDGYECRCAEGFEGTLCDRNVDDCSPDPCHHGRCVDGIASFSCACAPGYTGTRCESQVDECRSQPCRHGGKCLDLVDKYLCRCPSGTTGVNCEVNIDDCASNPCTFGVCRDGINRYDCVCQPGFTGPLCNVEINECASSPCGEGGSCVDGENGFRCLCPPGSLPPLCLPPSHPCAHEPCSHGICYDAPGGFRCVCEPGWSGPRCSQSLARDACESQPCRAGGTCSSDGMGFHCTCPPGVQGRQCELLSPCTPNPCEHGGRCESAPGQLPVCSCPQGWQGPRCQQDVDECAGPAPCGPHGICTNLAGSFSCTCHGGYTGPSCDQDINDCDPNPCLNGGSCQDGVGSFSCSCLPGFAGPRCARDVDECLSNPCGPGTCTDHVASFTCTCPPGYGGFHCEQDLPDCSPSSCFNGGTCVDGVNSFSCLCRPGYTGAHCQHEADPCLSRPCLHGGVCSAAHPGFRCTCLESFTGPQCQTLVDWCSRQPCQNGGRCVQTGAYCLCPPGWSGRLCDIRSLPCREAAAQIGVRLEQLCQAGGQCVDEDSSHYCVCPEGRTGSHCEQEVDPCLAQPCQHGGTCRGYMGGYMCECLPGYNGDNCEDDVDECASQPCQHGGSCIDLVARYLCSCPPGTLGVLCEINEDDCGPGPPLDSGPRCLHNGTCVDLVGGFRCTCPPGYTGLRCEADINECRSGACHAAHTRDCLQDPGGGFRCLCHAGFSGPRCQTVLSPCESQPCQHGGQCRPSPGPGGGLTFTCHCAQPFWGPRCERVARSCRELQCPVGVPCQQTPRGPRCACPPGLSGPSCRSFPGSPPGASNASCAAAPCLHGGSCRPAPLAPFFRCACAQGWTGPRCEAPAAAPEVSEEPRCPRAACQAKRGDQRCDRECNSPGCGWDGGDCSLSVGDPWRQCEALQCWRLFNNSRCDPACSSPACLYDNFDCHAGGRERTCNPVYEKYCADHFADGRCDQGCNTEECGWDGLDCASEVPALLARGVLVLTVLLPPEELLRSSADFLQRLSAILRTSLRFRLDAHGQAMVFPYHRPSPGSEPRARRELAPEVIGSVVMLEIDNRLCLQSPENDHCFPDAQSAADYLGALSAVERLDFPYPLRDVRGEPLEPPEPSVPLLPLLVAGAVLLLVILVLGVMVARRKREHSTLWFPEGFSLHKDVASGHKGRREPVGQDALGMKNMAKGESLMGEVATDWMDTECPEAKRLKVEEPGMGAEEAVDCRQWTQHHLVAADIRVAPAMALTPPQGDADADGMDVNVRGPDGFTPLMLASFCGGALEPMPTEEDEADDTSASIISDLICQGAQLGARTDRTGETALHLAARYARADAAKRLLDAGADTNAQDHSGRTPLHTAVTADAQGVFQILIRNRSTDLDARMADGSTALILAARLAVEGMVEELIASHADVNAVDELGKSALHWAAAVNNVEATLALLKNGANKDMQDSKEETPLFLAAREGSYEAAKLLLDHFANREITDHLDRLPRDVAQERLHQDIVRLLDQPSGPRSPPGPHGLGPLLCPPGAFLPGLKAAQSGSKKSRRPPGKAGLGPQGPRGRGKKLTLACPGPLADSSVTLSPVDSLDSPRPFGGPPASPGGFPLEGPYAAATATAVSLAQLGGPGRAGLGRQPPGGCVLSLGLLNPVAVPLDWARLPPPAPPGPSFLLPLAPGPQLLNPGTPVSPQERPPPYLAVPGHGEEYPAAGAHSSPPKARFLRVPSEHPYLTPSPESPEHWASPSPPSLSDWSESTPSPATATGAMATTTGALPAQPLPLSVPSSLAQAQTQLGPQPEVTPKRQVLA
Torsin-1A-interacting protein 2 (Homo sapiens), sequence (Q8NFQ8 whole entry, looked up): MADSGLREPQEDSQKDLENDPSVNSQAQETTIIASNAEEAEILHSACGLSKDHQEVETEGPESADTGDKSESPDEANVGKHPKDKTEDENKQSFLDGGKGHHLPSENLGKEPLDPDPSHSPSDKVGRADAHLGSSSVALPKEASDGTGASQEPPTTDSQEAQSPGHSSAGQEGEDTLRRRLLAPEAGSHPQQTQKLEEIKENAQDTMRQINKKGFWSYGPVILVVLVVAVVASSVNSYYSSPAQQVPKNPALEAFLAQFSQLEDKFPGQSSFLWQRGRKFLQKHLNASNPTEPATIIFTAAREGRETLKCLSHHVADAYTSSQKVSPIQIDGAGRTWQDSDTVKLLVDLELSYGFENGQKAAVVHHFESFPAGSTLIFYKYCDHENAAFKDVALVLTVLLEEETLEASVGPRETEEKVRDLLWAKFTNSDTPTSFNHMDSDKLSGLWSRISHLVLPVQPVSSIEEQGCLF
Pro-neuregulin-1, membrane-bound isoform (Homo sapiens), sequence (Q02297 whole entry, looked up, the tested form may be a part, canonical isoform): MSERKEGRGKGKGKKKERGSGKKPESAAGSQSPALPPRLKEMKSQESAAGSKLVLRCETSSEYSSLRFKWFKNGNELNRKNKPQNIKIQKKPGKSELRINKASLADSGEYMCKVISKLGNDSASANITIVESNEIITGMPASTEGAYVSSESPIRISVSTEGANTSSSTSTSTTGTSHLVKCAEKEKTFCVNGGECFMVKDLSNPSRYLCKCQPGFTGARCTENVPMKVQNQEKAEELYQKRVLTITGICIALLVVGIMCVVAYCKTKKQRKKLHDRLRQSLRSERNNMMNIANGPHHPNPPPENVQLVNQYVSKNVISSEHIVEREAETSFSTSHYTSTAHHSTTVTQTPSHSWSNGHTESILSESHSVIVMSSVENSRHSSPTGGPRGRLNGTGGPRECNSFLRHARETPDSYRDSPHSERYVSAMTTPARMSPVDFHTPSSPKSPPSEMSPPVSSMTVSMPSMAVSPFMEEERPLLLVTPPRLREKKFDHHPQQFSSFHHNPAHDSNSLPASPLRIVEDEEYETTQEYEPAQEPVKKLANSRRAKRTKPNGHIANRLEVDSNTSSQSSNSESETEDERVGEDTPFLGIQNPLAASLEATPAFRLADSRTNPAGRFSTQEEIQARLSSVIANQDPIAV

Row | SMILES | composite z-score [1] | composite z-score [2] | composite z-score [3] | composite z-score [4] | composite z-score [5] | composite z-score [6] | composite z-score [7] | z-score [8] | composite z-score [9] | composite z-score [10] | composite z-score [11] | z-score [12] | z-score [13] | z-score [14] | composite z-score [15] | z-score [16] | composite z-score [17] | composite z-score [18] | composite z-score [19] | composite z-score [20]
1 | COCCCNC(=O)[C@@]1(Cc2ccccc2)N=C(c2ccc(OCCCO)cc2)O[C@H]1c1ccccc1 | 0.743 | 1.2 | 0.298 | 0.155 | 0.82 | 1.38 | 1.33 | -1.4 (inactive) | 1.08 | 1.17 | 1.42 | -1.69 (inactive) | -0.475 (inactive) | -1.74 (inactive) | 3.36 | 0.474 (inactive) | 0.355 | -0.416 | 0.6 | 0.265
2 | CCOC(=O)C[C@H]1[C@H](OC(=O)Cc2ccc3c(c2)OCO3)[C@@H](NC(=O)c2ccc(-c3ccccc3)cc2)c2cc(OCCCO)ccc2N1C(=O)c1ccc2ccccc2n1 | -0.472 | 0.783 | -0.131 | 0.228 | 0.399 | 0.281 | 0.167 | -4.52 (inactive) | 0.0972 | -0.236 | 0.0972 | -1.84 (inactive) | -2.89 (inactive) | -1.13 (inactive) | 0.417 | 1.63 (inactive) | -0.168 | 0.0955 | 0.257 | -0.0661
3 | [N-]=[N+]=Nc1ccccc1C[C@]1(C(N)=O)N=C(c2ccc(OCCCO)cc2)O[C@H]1c1ccccc1 | 0.235 | 0.327 | 0.0931 | 0.373 | 0.361 | 1.82 | 1.22 | -3.01 (inactive) | 0.85 | -0.0237 | 0.203 | 0.515 (inactive) | 0.248 (inactive) | 0.143 (inactive) | 3.19 | 0.104 (inactive) | -0.0893 | -0.194 | 0.444 | -0.115
4 | COCCCNC(=O)[C@@]1(Cc2ccccc2N=[N+]=[N-])N=C(c2ccc(OCCCO)cc2)O[C@H]1c1ccccc1N=[N+]=[N-] | 0.622 | 0.81 | -0.252 | 0.436 | 1.37 | 1.52 | 0.831 | -0.702 (inactive) | 1.36 | -0.26 | 1.56 | 0.253 (inactive) | -0.143 (inactive) | 2.01 (inactive) | 3.27 | -0.27 (inactive) | 0.23 | 0.0556 | 1.1 | 0.0507
5 | O=C1O[C@H](c2ccccc2)[C@H](c2ccccc2)N2[C@H]1[C@@H](C(=O)O)[C@]1(C(=O)Nc3ccc(C#CC4=CCCCC4)cc31)[C@H]2c1ccccc1OCCO | 0.943 | 0.914 | -0.0885 | 0.729 | 1.01 | 1.69 | 0.994 | 0.755 (inactive) | 0.792 | 1.13 | 1.53 | 1.07 (inactive) | 1.1 (inactive) | -1.55 (inactive) | 3.1 | -0.273 (inactive) | 0.196 | 1.05 | 0.941 | -0.313
6 | COCCCNC(=O)C1N=C(c2ccc(OCCCO)cc2)N(c2ccccc2)O1 (stereo not given) | -0.39 | 0.461 | 0.0038 | 0.848 | 0.872 | 0.124 | 0.609 | 3.02 (inactive) | 0.504 | 0.0176 | 1.39 | 0.0302 (inactive) | 0.42 (inactive) | -0.779 (inactive) | 1.94 | 0.919 (inactive) | -0.0553 | 1.08 | 0.911 | -0.0549
7 | COC(=O)c1c(CC[C@@H](CO)NC(=O)N[C@H](Cn2cc(Cc3ccccc3)nn2)C(C)C)oc(C(C)=O)c1C(=O)OC | -0.234 | 0.128 | -0.119 | 1.09 | 0.0441 | 0.0567 | 1.06 | 0.82 (inactive) | 0.059 | -0.236 | 1.08 | -0.178 (inactive) | -0.787 (inactive) | 0.158 (inactive) | 1.08 | 0.918 (inactive) | -0.166 | 0.493 | 0.39 | -0.145
8 | COCCOC(=O)N1C(=O)[C@@]2(c3cc(C#Cc4ccc(OC)cc4)ccc31)[C@H](c1ccccc1OCCO)N1[C@H](c3ccccc3)[C@H](c3ccccc3)OC(=O)[C@H]1[C@@H]2C(=O)N1CCN(c2ncccn2)CC1 | -0.173 | 0.489 | -0.0336 | 0.619 | 0.568 | 0.4 | 1.23 | -1.23 (inactive) | 0.172 | -0.0618 | 1.35 | 3.34 (inactive) | 1.95 (inactive) | 7.23 (inactive) | 2.22 | 0.579 (inactive) | -0.115 | 0.936 | 0.836 | -0.058
9 | CCc1oc(CC[C@@H](CO)NC(=O)NCCn2cc(C3(O)CCCCC3)nn2)c(C(=O)OC)c1C(=O)OC | -0.33 | 0.979 | -0.0549 | 0.809 | 0.924 | 0.172 | 1.23 | 0.306 (inactive) | 0.457 | -0.353 | 1.32 | 0.458 (inactive) | -0.173 (inactive) | -0.874 (inactive) | 0.775 | -1.2 (inactive) | -0.0615 | 1.39 | 0.939 | 0.0473
10 | O=C(C1N=C(c2ccc(OCCCO)cc2)N(c2ccccc2)O1)N1CCOCC1 (stereo not given) | -0.428 | 0.267 | 0.0646 | 1.28 | 1.45 | 1.27 | 0.336 | 2.27 (inactive) | 0.974 | -0.113 | 1.55 | -0.867 (inactive) | -0.992 (inactive) | -0.566 (inactive) | 2.22 | 1.75 (inactive) | -0.134 | 1.53 | 1.09 | 0.184
